Source: PubChem BioAssay (NCATS)
Unmarked numbers belong to inactive results. Records with an inconclusive call do not appear. The source made the active and inactive calls. Unless noted, calls come from the whole dose curve; as a rule, active = well fitted curve in either direction with a large enough effect (not every such curve was filed as active); inconclusive = small, poorly fitted or top-dose-only effect, or another doubt; inactive = flat fitted curve, though single readings scatter.

Experiments:
[1] = molecular target: Lysosomal acid glucosylceramidase (Homo sapiens) (UniProt P04062); assay: Glucocerebrosidase-p2 (AID 348; in the data active = potency below about 10 µM; note: potency is the fitted concentration of half-maximal effect); conditions: purified GBA, blue fluorogenic substrate, 40 min
Sequence of Lysosomal acid glucosylceramidase (Homo sapiens) (P04062 whole entry, looked up): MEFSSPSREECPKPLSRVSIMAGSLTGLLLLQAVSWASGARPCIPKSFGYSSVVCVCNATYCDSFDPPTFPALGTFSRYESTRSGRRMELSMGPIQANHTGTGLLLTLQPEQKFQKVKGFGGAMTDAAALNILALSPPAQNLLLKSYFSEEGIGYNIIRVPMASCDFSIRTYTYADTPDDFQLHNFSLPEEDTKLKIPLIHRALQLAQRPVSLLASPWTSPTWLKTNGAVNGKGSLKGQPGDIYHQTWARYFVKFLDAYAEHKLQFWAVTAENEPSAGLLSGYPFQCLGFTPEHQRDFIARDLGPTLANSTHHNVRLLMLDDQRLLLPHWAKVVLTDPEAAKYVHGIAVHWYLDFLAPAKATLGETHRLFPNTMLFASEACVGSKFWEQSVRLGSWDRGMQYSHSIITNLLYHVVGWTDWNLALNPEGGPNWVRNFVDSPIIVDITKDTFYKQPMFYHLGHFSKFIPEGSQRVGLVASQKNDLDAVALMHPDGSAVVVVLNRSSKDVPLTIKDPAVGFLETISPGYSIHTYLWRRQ
Procedure, shortened: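 Compounds titrated from 0.6 nM upwards against 0.2 nM enzyme in pH 5.9 citric acid/KH2PO4, taurocholate, tween-20; blue fluorogenic substrate 80 uM, 40 min room temperature, stopped and read Ex 365/Em 440 for AC50.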

[2] = AP1 Signaling Pathway (AID 357); conditions: ME-180 AP-1-bla reporter, EGF-induced, beta-lactamase ratio, 5 h; at 7.69 µM (top of the series) unless noted;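 note: ME-180 reporter cells stimulated with EGF at its EC50 level; % is set by controls: 0 for no effect and ±100 for the full control effect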
Procedure, shortened: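 In this screen, ME-180 cells in Opti-MEM with 0.5% dialyzed FBS received EC50 EGF and compound titrations for 5 h. AP-1 reporter beta-lactamase was detected via CCF4 ratio, giving AC50 for positive and negative modulators.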

[3] = molecular target: Cytochrome P450 1A2 (Homo sapiens) (UniProt P05177); assay: p450-cyp1a2 (AID 410; calls by dose curve; note: potency is the fitted concentration of half-maximal effect;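 for activity change, negative = inhibition: -100% = full effect of reference inhibitor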); conditions: recombinant CYP1A2, luciferin-ME demethylation, luminescence; series mostly up to 11.4 µM
Sequence of Cytochrome P450 1A2 (Homo sapiens) (P05177 whole entry, looked up): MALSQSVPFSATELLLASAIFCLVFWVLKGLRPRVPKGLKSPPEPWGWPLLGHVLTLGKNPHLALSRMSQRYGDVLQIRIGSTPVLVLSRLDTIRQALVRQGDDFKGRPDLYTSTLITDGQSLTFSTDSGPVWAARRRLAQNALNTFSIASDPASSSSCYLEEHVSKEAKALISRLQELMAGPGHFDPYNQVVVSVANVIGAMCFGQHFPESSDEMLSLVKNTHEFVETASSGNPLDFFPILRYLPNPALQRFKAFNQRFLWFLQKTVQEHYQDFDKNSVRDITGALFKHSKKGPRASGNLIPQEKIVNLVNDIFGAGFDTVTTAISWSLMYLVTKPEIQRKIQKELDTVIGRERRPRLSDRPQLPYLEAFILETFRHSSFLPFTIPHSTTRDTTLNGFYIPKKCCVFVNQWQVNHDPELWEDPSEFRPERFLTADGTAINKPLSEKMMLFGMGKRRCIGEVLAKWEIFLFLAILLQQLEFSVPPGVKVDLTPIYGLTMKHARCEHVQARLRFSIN
Procedure, shortened: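 Human CYP1A2 (20nM) demethylated Luciferin-ME at its Km (100uM) in 100mM KPO4. After 10 min compound preincubation, NADPH regeneration ran the reaction 60 min at room temperature. Luciferin was read by luminescence, normalized to 57 uM furafylline.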

[4] = NFAT Signaling Pathway (AID 444); conditions: Jurkat NFAT-bla M1, carbachol, beta-lactamase ratio, 5 h; at 7.69 µM (top of the series) unless noted;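 note: carbachol stimulus at about its EC50 of 1 µM final; % is set by controls: 0 for no effect and ±100 for the full control effect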
Procedure, shortened: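 Jurkat cells carrying an NFAT-driven β-lactamase reporter and co-transfected muscarinic M1 receptor were treated with compound plus carbachol (1 uM final, an EC50 level) for 5 h at 37 °C. CCF4 loading followed for 1 h at RT; 460/530 nm ratio gave %activity.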

[5] = molecular target: Glucocorticoid receptor (Homo sapiens) (UniProt P04150); assay: GR-GFP Redistribution (AID 450;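 active = compounds whose dose series gives a full or clear partial fitted curve of increased nuclear translocation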; note: potency is the fitted concentration of half-maximal effect); conditions: U2OS GR-GFP nuclear translocation, laser cytometry, 2 h
Sequence of Glucocorticoid receptor (Homo sapiens) (P04150 whole entry, looked up, the tested form may be a part): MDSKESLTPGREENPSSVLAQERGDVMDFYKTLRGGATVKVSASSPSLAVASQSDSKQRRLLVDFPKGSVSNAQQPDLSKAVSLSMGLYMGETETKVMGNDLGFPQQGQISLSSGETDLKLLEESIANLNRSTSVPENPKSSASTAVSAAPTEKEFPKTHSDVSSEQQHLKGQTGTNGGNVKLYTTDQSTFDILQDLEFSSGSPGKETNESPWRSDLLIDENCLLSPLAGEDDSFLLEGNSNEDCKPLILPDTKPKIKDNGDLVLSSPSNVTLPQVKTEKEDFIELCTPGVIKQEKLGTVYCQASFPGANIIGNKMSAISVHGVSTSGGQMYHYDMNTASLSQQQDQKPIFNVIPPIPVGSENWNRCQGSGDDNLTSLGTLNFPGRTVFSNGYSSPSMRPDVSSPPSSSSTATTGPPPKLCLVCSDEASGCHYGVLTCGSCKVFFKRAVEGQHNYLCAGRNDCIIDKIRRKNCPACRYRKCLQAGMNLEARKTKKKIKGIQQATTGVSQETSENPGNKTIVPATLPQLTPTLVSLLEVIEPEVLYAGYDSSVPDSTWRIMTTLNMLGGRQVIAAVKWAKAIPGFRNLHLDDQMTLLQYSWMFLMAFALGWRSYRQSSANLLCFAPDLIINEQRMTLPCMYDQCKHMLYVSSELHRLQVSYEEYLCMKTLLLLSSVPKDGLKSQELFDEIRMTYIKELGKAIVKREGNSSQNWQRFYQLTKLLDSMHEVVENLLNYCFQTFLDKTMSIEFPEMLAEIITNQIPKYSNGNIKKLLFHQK

[6] = molecular target: Glucocorticoid receptor (Homo sapiens) (UniProt P04150); assay: GR-EFC Redistribution (AID 451; calls by dose curve; note: potency is the fitted concentration of half-maximal effect); conditions: CHO-K1 GR-EFC translocation, beta-gal luminescence, 2 h
Procedure, shortened: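 CHO-K1 cells stably expressing nuclear-localized β-gal enzyme acceptor and GR fused C-terminally to the enzyme donor fragment; ligand-driven nuclear translocation restores β-gal by complementation. Compounds titrated up to 46 uM final, 2 h at 37 °C; luminescence read.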

[7] = molecular target: Mitogen-activated protein kinase 10 (Mus musculus) (UniProt Q61831); assay: JNK3 AlphaScreen Assay (AID 530); conditions: JNK3 lysate, c-Jun phosphorylation; series mostly up to 11.4 µM;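 note: kinase came from lysate of stimulated human HepG2 cells; signal reports phosphorylation of biotinylated GST-cJun 1-79 at Ser73 with 10 µM ATP; % is set by controls: 0 for no effect and ±100 for the full control effect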
Procedure, shortened: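 JNK3 came from HepG2 lysates pre-activated with IL-1beta and TNF-alpha and phosphorylated biotinylated GST-cJun (1-79) at 10 uM ATP, pH 7.6, room temperature. Compounds were titrated. AlphaScreen signal used anti-phospho-cJun (Ser73) antibody.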

[8] = Stat Signaling Pathway (AID 446); conditions: ME-180 SIE beta-lactamase reporter, IL-6 stimulated, 5 h; at 7.69 µM (top of the series) unless noted;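 note: ME-180 cervical cancer cells given 40 pM IL-6 alongside compound; SIE-controlled beta-lactamase reporter measured as 460/530 nm FRET emission ratio; % is set by controls: 0 for no effect and ±100 for the full control effect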
Procedure, shortened: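 ME-180 cells carrying a SIE-driven beta-lactamase reporter are stimulated with 40 pM IL-6 for 5 h at 37C in the presence of compound. The 460/530 nm FRET substrate ratio is read after 2.5 h at RT. Data are normalised to 300 pM IL-6 and to 125 nM JAK inhibitor controls.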

[9] = molecular target: 3',5'-cyclic-AMP phosphodiesterase 4B (Homo sapiens) (UniProt Q07343); assay: qHTS Assay for Inhibitors of PDE-IV (AID 607; active = well fitted activation curve with a large enough effect in the main read-out, with a control signal flat, not every such curve was filed as active; note: % of control where 0% means no effect); conditions: HEK293 ACTOne CNG channel cells, membrane potential fluorescence; series mostly up to 22.9 µM
Sequence of 3',5'-cyclic-AMP phosphodiesterase 4B (Homo sapiens) (Q07343 whole entry, looked up): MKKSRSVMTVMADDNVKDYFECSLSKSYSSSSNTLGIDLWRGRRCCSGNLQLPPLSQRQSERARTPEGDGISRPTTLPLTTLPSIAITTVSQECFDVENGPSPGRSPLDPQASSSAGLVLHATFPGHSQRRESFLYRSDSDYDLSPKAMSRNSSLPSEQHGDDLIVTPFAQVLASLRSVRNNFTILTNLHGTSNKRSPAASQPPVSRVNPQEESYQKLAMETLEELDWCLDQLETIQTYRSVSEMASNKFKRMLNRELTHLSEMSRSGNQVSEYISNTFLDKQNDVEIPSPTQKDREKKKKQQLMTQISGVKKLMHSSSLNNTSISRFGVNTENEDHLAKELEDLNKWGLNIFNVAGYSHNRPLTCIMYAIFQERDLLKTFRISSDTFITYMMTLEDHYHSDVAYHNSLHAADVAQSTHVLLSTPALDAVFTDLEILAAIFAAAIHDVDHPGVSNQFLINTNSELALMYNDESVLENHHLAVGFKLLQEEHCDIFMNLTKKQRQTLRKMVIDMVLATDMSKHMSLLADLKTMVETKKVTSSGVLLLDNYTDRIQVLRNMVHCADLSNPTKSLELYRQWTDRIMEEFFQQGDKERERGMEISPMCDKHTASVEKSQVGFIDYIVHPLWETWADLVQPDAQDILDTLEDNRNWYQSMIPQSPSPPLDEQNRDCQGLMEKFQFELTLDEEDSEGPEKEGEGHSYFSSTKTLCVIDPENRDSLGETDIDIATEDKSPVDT
Procedure, shortened: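 HEK293 ACTOne cells with CNG channel (1000/well), endogenous PDE4; membrane potential dye, compounds up to 22.9 uM final. Fluorescence Ex 535/Em 590; RO 20-1724 (100 uM final) as reference.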

[10] = molecular target: Cytochrome P450 3A4 (Homo sapiens) (UniProt P08684); assay: qHTS Assay for Activators of Cytochrome P450 3A4 (AID 885; active = well fitted curve in the direction sought with a large enough effect; an effect the other way counts as inactive or inconclusive; note: nearly all actives have a fitted effect of over 65% in size); conditions: recombinant CYP3A4, Luciferin-PPXE luminescence, 60 min; series mostly up to 11.4 µM
Sequence of Cytochrome P450 3A4 (Homo sapiens) (P08684 whole entry, looked up): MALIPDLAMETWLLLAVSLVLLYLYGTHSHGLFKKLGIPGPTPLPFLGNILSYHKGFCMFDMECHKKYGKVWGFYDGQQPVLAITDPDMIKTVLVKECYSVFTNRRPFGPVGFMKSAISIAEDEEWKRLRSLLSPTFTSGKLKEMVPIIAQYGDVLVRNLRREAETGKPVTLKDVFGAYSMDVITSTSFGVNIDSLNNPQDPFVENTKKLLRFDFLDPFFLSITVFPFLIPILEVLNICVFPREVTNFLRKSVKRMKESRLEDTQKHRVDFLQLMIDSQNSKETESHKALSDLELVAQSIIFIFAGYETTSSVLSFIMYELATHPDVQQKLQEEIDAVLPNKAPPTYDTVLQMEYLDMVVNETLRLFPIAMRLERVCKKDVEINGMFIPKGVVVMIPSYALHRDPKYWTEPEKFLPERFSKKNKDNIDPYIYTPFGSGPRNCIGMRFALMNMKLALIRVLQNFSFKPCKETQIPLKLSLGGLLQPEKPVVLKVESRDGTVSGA
Procedure, shortened: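 Human CYP3A4 (20 nM) with Luciferin-PPXE at 25 uM (its KM) in 200 mM KPO4; 10 min compound preincubation, then NADPH regeneration and 60 min reaction at RT. Luciferin read by luminescence; normalized to 57 uM ketoconazole full inhibition.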

[11] = molecular target: Cytochrome P450 2C19 (Homo sapiens) (UniProt P33261); assay: qHTS Assay for Inhibitors and Substrates of Cytochrome P450 2C19 (AID 899; active = well fitted curve in the direction sought with a large enough effect; an effect the other way counts as inactive or inconclusive; note: potency is the fitted concentration of half-maximal effect; nearly all actives have a fitted effect of over 60% in size); conditions: recombinant CYP2C19, luciferin-H EGE luminescence; series mostly up to 11.4 µM
Sequence of Cytochrome P450 2C19 (Homo sapiens) (P33261 whole entry, looked up): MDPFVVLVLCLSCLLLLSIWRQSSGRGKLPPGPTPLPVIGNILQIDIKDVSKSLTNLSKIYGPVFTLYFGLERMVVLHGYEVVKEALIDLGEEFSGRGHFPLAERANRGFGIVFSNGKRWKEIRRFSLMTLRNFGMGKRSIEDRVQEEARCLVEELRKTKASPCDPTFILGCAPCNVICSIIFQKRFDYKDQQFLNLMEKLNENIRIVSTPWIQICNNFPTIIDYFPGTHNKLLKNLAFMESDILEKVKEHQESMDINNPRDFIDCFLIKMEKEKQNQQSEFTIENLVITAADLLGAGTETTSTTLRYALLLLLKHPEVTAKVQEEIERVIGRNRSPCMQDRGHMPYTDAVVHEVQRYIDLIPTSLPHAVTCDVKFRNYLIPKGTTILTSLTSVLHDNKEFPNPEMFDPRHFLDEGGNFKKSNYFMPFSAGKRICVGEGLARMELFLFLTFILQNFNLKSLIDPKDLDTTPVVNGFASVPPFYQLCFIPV
Procedure, shortened: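 Human CYP2C19 (5nM) with Luciferin-H EGE at 10uM (its KM) in 50mM KPO4 was preincubated with compound for 10 min at 37C. NADPH regeneration started a 60 min 37C reaction. Luciferin was read by luminescence, normalized to 57uM ketoconazole.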

[12] = molecular target: Cytochrome P450 2C9 (Homo sapiens) (UniProt P11712); assay: qHTS Assay for Inhibitors and Substrates of Cytochrome P450 2C9 (AID 883; active = well fitted curve in the direction sought with a large enough effect; an effect the other way counts as inactive or inconclusive; note: % is set by controls: 0 for no effect and ±100 for the full control effect; nearly all actives have a fitted effect of over 60% in size); conditions: recombinant CYP2C9, luciferin-H luminescence, 60 min; series mostly up to 11.4 µM
Sequence of Cytochrome P450 2C9 (Homo sapiens) (P11712 whole entry, looked up): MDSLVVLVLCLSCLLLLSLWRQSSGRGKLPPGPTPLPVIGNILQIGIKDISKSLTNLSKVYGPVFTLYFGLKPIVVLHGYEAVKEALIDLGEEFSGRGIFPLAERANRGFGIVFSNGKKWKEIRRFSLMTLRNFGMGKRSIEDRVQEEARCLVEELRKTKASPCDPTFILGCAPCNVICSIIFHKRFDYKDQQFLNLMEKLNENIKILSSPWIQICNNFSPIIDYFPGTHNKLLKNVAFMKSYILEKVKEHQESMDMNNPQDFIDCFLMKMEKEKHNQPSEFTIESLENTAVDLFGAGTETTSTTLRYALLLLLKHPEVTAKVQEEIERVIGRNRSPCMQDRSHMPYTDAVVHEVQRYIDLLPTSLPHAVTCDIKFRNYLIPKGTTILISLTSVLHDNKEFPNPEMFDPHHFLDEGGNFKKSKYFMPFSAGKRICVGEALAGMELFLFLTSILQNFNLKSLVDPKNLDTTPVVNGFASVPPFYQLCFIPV
Procedure, shortened: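 Human CYP2C9 (10nM) hydroxylated Luciferin-H (100uM, at its KM) to luciferin in 25mM KPO4. Compound was preincubated 10 min at 37C, then NADPH regeneration started a 60 min reaction at 37C. Luminescence was read after detection reagent, normalized to 57uM sulphaphenazole.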

[13] = molecular target: Cytochrome P450 3A4 (Homo sapiens) (UniProt P08684); assay: qHTS Assay for Inhibitors and Substrates of Cytochrome P450 3A4 (AID 884; active = well fitted curve in the direction sought with a large enough effect; an effect the other way counts as inactive or inconclusive; note: potency is the fitted concentration of half-maximal effect; nearly all actives have a fitted effect of over 50% in size); conditions: recombinant CYP3A4, Luciferin-PPXE luminescence; series mostly up to 57.1 µM
Procedure, shortened: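 20 nM human CYP3A4 with 25 uM Luciferin-PPXE (at KM) in 200 mM KPO4, preincubated 10 min with compound; NADPH regeneration started a 60 min RT reaction. Luciferin detected by luminescence, normalized to 57 uM ketoconazole as full inhibition.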

Row | Structure (SMILES) | Potency [1] | activity change, negative = inhibition [2] | Potency [3] | activity change, negative = inhibition [4] | Potency [5] | Potency [6] | Potency [7] | activity, negative = inhibition [8] | Potency [9] | Potency [10] | Potency [11] | Potency [12] | Potency [13] | activity change, negative = inhibition [3]
1 | CCCCN(c1ccccc1)c1ncnc2c1cnn2C | > 11.4 µM | -1.19% | 0.631 µM (active) | 12.1% | > 46 µM | > 9.22 µM | inactive | – | – | – | – | – | – | –
2 | O=[N+]([O-])c1ccccc1N=Nc1c(O)[nH]c2ccc(S(=O)(=O)O)cc12 | > 11.4 µM | -1.77% | 1 µM (active) | 11% | – | > 9.22 µM | inactive | -1.49% | inactive | – | – | – | – | –
3 | N#[N+]c1ccc(Nc2ccccc2)cc1 | > 11.4 µM | -0.339% | inactive | -28.8% | – | – | inactive | -16.1% | inactive | – | – | – | – | –
4 | NC(=O)NC(=O)[C@H]1CCCC[C@@H]1C(=O)O | > 11.4 µM | 7.05% | inactive | -5.46% | – | > 9.22 µM | inactive | 17.8% | inactive | – | – | – | – | –
5 | CC(C)(CO[C@H]1C[C@H]2CC[C@@]1(C)C2(C)C)[N+](=O)[O-] | > 11.4 µM | -1.64% | inactive | 7.34% | – | > 9.22 µM | inactive | -3.85% | inactive | – | – | – | – | –
6 | c1cc(CNCCN2CCNCC2)ccn1 | > 11.4 µM | -6.63% | inactive | 3.58% | – | > 9.22 µM | inactive | -1.72% | inactive | inactive | – | – | – | –
7 | c1c[nH]c(CN2CCOCC2)n1 | > 11.4 µM | 6.52% | inactive | 6.99% | > 46 µM | > 9.22 µM | inactive | – | inactive | – | – | – | – | –
8 | O=C1c2ccccc2C(=O)c2c(NC3CCCCC3)ccc(Nc3ccc(S(=O)(=O)O)cc3)c21 | > 11.4 µM | -7.28% | 1.26 µM (active) | -27.6% | – | > 9.22 µM | – | -10.9% | inactive | – | 3.98 µM (active) | – | – | –
9 | O=C(Nc1cccc2ccccc12)c1ccccc1 | > 11.4 µM | -4.06% | 3.98 µM (active) | -11.4% | – | > 9.22 µM | inactive | 3.33% | inactive | inactive | – | inactive | 3.16 µM (active) | –
10 | N/C(=N\O)c1cn([C@@H]2O[C@@H](CO)[C@H](O)[C@@H]2O)c2ncnc(NO)c12 | > 11.4 µM | 5.84% | – | 19.5% | > 46 µM | > 9.22 µM | inactive | – | inactive | – | – | – | – | -18.7% [at 2.29 µM]
11 | C[C@@H](N)[C@@H](C)Cc1ccccc1 | > 11.4 µM | 10.1% | inactive | 6.03% | – | > 9.22 µM | inactive | 15.9% | inactive | – | – | – | – | –
12 | CN(C)Cc1cc(Cl)c(O)c(CN(C)C)c1 | > 11.4 µM | 0.0803% | inactive | 15.1% | – | > 9.22 µM | inactive | -1.91% | inactive | – | – | – | – | –
13 | Nc1ncnc2c1nc(-c1ccccc1)n2[C@H]1O[C@@H](CO)[C@@H](O)[C@H]1O | > 11.4 µM | -9.23% | – | 6.55% | – | – | inactive | 1.65% | inactive | – | – | – | – | -16.8% [at 2.29 µM]
14 | O=C(O)c1nnsc1-c1csnn1 | > 11.4 µM | 2.29% | inactive | 4.42% | > 46 µM | > 9.22 µM | inactive | – | inactive | – | – | – | – | –
15 | C[C@H]1C[C@H]2[C@H]3CCC4=CC(=O)C=C[C@@]4(C)[C@]3(F)[C@H](O)C[C@]2(C)[C@@]1(O)C(=O)COP(=O)(O)O | > 11.4 µM | -4.3% | inactive | 15.9% | – | – | inactive | -7.89% | inactive | – | – | – | – | –
16 | O=C(O)CS(=O)c1ccc2c3c(cccc13)C(=O)c1ccccc1-2 (centres undefined) | > 11.4 µM | -22.7% | 0.0631 µM (active) | -13.9% | – | > 9.22 µM | inactive | 1.69% | inactive | inactive | – | – | – | –
